In PubChem BioAssay AID1259418 (Broad Institute, 2018):
Out of some 3,400 compounds screened, about 840 (25%) were called active. About 11% were inconclusive and are not listed.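 How the source made its calls: active means fitted half-maximal concentration of signal decrease at or below twice the sample's top tested concentration; inconclusive means flat curve between -70 and -30 percent, or poor fit; inactive means flat within 30 percent, signal rise, or potency above limit.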 Only a sample is shown. Measured potencies and affinities stand elsewhere.

Assay: T. gondii growth inhibition with IFN-gamma, dose response, cell-based, ME49Luc, HeLa, luciferase, 72 h (AID 1259418)
Settings: T. gondii ME49Luc in IFN-y HeLa, hits give low values, -100% = high-dose IFN-γ control wells; at 19.5 µM unless noted

SMILES	max activity
Cc1oc(-c2cccc(Cl)c2)nc1Cn1nnc(-c2nc(-c3ccccc3)no2)c1C	25.3% (inactive)
COc1ccc(-c2nc(NCCN3CCC(C)CC3)c3ccccc3n2)cc1	14.8% (inactive)
CC(C)CCNc1nc(-c2ccc(Cl)cc2)nc2ccccc12	-13.6% [at 0.35 µM] (inactive)
CCCCNc1nc(-c2ccc(Cl)cc2)nc2ccccc12	12.4% [at 0.68 µM] (inactive)
COc1ccc(-c2nc(NCC3CCN(Cc4ccccc4Cl)CC3)c3ccccc3n2)cc1	-15.1% [at 10 µM] (inactive)
COc1ccc2[nH]cc(CCNC(=O)c3cc(-c4ccccn4)nc4ccccc34)c2c1	-12.8% [at 5 µM] (inactive)
Cc1ccc(-c2coc(-c3ccc(NS(=O)(=O)c4ccc(Cl)cc4)cc3)n2)cc1C	40.5% [at 2.6 µM] (inactive)
Cc1ccc(NC(=O)COc2nc(C)nc3ccccc23)c(Cl)c1	15.5% [at 0.68 µM] (inactive)
COc1cc(OC)cc(-c2noc(-c3nnn(Cc4nc(-c5cccc(C)c5)oc4C)c3C)n2)c1	-7.99% [at 0.16 µM] (inactive)
Cc1ccc(NC(=O)Nc2ccc(-c3nc(-c4ccc(C)cc4)co3)cc2)cc1	24% [at 5 µM] (inactive)
CCc1cccc(-n2nnc(C(=O)N3CCC(N4CCCCC4)CC3)c2-c2cccnc2)c1	25.9% [at 0.68 µM] (inactive)
COCC(=O)N1CCC2(CC1)CC1(CCN(CC(C)C)CC1)C(=O)N2C	34.4% (inactive)
O=C1CC(c2ccncc2)C2(CCN(Cc3nccs3)CC2)N1 (stereo not drawn)	22.8% (inactive)
CCS(=O)(=O)N1CC[C@H]2[C@@H]1CCN2Cc1cnn(C)c1	27.1% (inactive)
COc1ccc(-c2nc(Nc3ccc(OC)c(Cl)c3)c3ccccc3n2)cc1	16.4% [at 2.6 µM] (inactive)
COc1ccc(-c2nc(Nc3cc(Cl)c(OC)cc3OC)c3ccccc3n2)cc1	18.3% (inactive)
Cc1ccc(S(=O)(=O)N2CCC3(CC2)OC(C(=O)N(C)C)Cn2ccnc23)cc1 (stereo not drawn)	40.3% (inactive)
O=C(CN1CCOCC1)N1C[C@@H]2N[C@H](C1)C2c1ccc(/C=C/c2ccccc2)cc1 (stereo partly drawn)	41.5% [at 10 µM] (inactive)
O=C(C1CC1)N1C[C@@H]2N[C@H](C1)C2c1ccc(/C=C/c2ccccc2)cc1 (stereo partly drawn)	92.7% [at 0.08 µM] (inactive)
N#Cc1cccc(-c2ccc(C3[C@@H]4CN(C(=O)c5ccc6c(c5)OCO6)C[C@H]3N4)cc2)c1 (stereo partly drawn)	17.9% (inactive)
O=C(Nc1ccccc1F)N1C[C@@H]2N[C@H](C1)C2c1ccc(/C=C/c2ccccc2)cc1 (stereo partly drawn)	85.7% [at 1.2 µM] (inactive)
O=C(Nc1ccc2c(c1)OCO2)N1C[C@@H]2N[C@H](C1)C2c1ccc(C=Cc2ccccc2)cc1 (stereo partly drawn)	116% [at 1.2 µM] (inactive)
COc1ccccc1NC(=O)N1C[C@@H]2N[C@H](C1)C2c1ccc(/C=C/c2ccccc2)cc1 (stereo partly drawn)	-98% (inactive)
N#Cc1ccc(-c2ccc([C@@H]3[C@H]4CNC[C@@H]3N4Cc3ccc4c(c3)OCO4)cc2)cc1	28.6% [at 10 µM] (inactive)

SMILES	max activity
Cc1cccc(N2CCN(C(=O)c3ccc(-c4csc(C5CC5)n4)cc3)CC2C)c1 (stereo not drawn)	40.1% (inactive)
CCN1C(=O)CCc2cc(NC(=O)c3ccc(Br)o3)ccc21	15.9% [at 10 µM] (inactive)
Cc1ccc(-c2coc(-c3ccc(NC(=O)Nc4ccccc4Br)cc3)n2)cc1	-10.7% [at 10 µM] (inactive)
CCc1ccccc1NC(=O)CN1CCC2(CC1)N=C(c1cccc(Cl)c1)C(=O)N2	9.92% (inactive)
Cn1c(=O)c(C(=O)NCc2ccccc2Cl)cc2cccnc21	196% (inactive)
CCOc1ccc(-c2nc(CN(c3ccccc3OCC)S(=O)(=O)c3cccs3)c(C)o2)cc1	6.64% (inactive)
Cc1ccccc1N(Cc1nc(-c2cccc(Cl)c2)oc1C)S(=O)(=O)c1cccs1	-9.43% [at 5 µM] (inactive)
CCOc1ccc(-c2nc(CN(c3ccccc3C)S(=O)(=O)c3cccs3)c(C)o2)cc1OC	-13.1% [at 0.16 µM] (inactive)
Cc1ccccc1N(Cc1nc(-c2ccc(OC(C)C)cc2)oc1C)S(=O)(=O)c1cccs1	4.55% (inactive)
CCOC(=O)CSC1=Nc2ccccc2C2=NC(CC(=O)NCc3ccco3)C(=O)N12 (stereo not drawn)	21.4% [at 1.35 µM] (inactive)
COc1ccc(C(=O)Nc2ccc(-c3nc(-c4cc(C)ccc4C)co3)cc2)cc1	9.17% (inactive)
COc1ccccc1C(=O)N1CCC2(CC1)Nc1ccc(C)c(C)c1-n1cccc12	-7.27% [at 1.35 µM] (inactive)
CN1CCC(N2CCN(c3ncccc3-c3nnc(-c4ccc(Cl)cc4)o3)CC2)CC1	4.69% (inactive)
Cc1ccc(NC(=O)Nc2ccc(-c3nc(-c4ccccc4)co3)cc2)cc1Cl	9.34% (inactive)
CCOc1ccc(NC(=O)COc2nc(C)nc3ccccc23)cc1	30.4% [at 10 µM] (inactive)
Cc1ccc2c(c1C)-n1cccc1C1(CCN(C(=O)COc3ccc(F)cc3)CC1)N2	-9.55% [at 0.16 µM] (inactive)
Cc1ccc(-c2coc(-c3ccc(NC(=O)CC4CCCCC4)cc3)n2)cc1	-15.2% (inactive)
COc1ccccc1N(Cc1nc(-c2ccc(OC(C)C)cc2)oc1C)S(=O)(=O)c1cccs1	-8.76% [at 0.35 µM] (inactive)
CCOc1ccccc1N(Cc1nc(-c2cccc(C)c2)oc1C)S(=O)(=O)c1cccs1	10.6% (inactive)
COc1ccccc1N(Cc1nc(-c2ccccc2)oc1C)S(=O)(=O)c1cccs1	-5.51% [at 0.68 µM] (inactive)
CCOc1ccccc1N(Cc1nc(-c2cccc(Cl)c2)oc1C)S(=O)(=O)c1cccs1	6.9% (inactive)
O=C(O)CN1C[C@H]2c3ccccc3C(OCC3CC3)[C@@H]2C1 (stereo partly drawn)	42.3% (inactive)
CCc1ccc2c(c1)cc(S(=O)(=O)c1ccccc1)c(=O)n2CC(=O)NC1CCCC1	14.3% [at 0.16 µM] (inactive)
COc1ccc(-c2nc(Nc3ccc(C)c(F)c3)c3ccccc3n2)cc1	17.7% [at 2.6 µM] (inactive)
